High-throughput results deposited in PubChem BioAssay by National Center for Advancing Translational Sciences (NCATS).
Only some compounds are listed: those with a hit (about 8.2% of all), similar ones and a draw of the others.
KB-3-1 tox: kills parental KB-3-1 adenocarcinoma cells | AID 1347075 | KB-3-1 viability, CellTiter-Glo ATP luminescence, 72 h | 400,000 compounds, 1.4% hits | Potency, µM (top dose mostly 46.1 µM), actives largely listed as cytotoxic; further: nearly all actives have a fitted effect of over 60% in size
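KB-3-1 cells, DMEM (no phenol red) + 10% FBS; compound by pin transfer, 72 h, 37 °C. Readout: CellTiter-Glo luminescence after 10 min. Data normalized, curve-fitted.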
KB-V1 MDR tox: KB-V1 MDR subline cytotoxicity; Potency, µM (top dose mostly 46.1 µM), most hits filed as cytotoxic; 400,000 compounds, 3.4% hits; KB-V1 MDR cells viability, CellTiter-Glo, 72 h; AID 1347076; further: nearly all actives have a fitted effect of over 60% in size
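Potencies derive from concentration-effect curves fitted to normalized luminescence (CellTiter-Glo) of KB-V1 cells treated for 72 h at 37 degrees C in phenol-red-free DMEM containing 10% FBS.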
ELG1 DNA repair: ELG1-dependent DNA repair inhibition. Potency, µM (titrated, usually from 46.1 µM), usual class: inhibitors. HEK293T ELG1-luciferase reporter, luminescence, 16 h; DNA damage induced by 5-fluorouridine. 330,000 compounds, 2.3% hits. AID 504467; further: nearly all actives have a fitted effect of over 55% in size
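5-Fluorouridine DNA damage + compound/DMSO, 2,000 cells/well, 16 h, 37 °C/5% CO2. ONE-Glo, 30 min RT, luminescence. Readout = decrease in reporter signal.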
MCF10A rereplic: inducers of DNA re-replication in MCF 10A breast cells | MCF 10A DNA re-replication, Hoechst nuclear intensity, 48 h | Potency, µM (doses to about 46.1 µM), hits mostly activators | AID 624296 | 350,000 compounds, 2.9% hits; further: nearly all actives have a fitted effect of over 50% in size
SW480 rerep: inducers of DNA re-replication in SW480 colon cancer cells; 340,000 compounds, 1.8% hits; AID 624297; SW480 DNA re-replication, Hoechst DNA content imaging, 48 h; Potency, µM (doses to about 46.1 µM), hits mostly activators; further: nearly all actives have a fitted effect of over 55% in size
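Per well, 250 cells were exposed to pinned compound for 48 hr. Nuclear DNA was visualised with Hoechst (40 min, 37 C) and total object intensity recorded by fluorescence scanning.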
A number is an active result; [ ] = dose if it differs, or a comment. The call rests on the fitted dose curve; in most records, active means well fitted curve in the direction sought with a large enough effect; inconclusive means small, poorly fitted or top-dose-only effect, or another doubt; inactive means no such curve, though single readings can be large; an effect the other way counts as inactive or inconclusive.

`COc1ccc(C2c3[nH]c4ccccc4c3CCN2Cc2cccn2-c2ncccn2)cc1C` (centres undefined) gave KB-3-1 tox inconclusive, KB-V1 MDR tox inconclusive, ELG1 DNA repair 21µM, MCF10A rereplic inactive[9.22 µM] and SW480 rerep inconclusive.
`Cn1ncc2c(NCc3ccco3)ncnc21` gave KB-3-1 tox inactive and KB-V1 MDR tox inactive.
`CCCOP(=O)(c1ccc(N(C)C)cc1)C(Nc1ccccc1)c1ccc(C)cc1` (centres undefined) gave KB-3-1 tox inactive, KB-V1 MDR tox 21µM, ELG1 DNA repair inconclusive, MCF10A rereplic inconclusive and SW480 rerep inactive.
O=C(CCC1CCCN(C(=O)COc2ccccc2)C1)N1CCN(c2ccccn2)CC1 (centres undefined) was read as KB-3-1 tox inactive, KB-V1 MDR tox inactive, ELG1 DNA repair 21µM, MCF10A rereplic inactive and SW480 rerep inactive.
Screening CCn1c(=O)c([N+](=O)[O-])c(N2CCN(Cc3ccc4c(c3)OCO4)CC2)c2ccccc21 returned KB-3-1 tox inconclusive, KB-V1 MDR tox inconclusive, ELG1 DNA repair 14.6µM, MCF10A rereplic inconclusive and SW480 rerep inactive.
For CCCCNC(=O)c1sc2nc(C)cc(COC)c2c1-n1cccc1 the results were KB-3-1 tox inactive, KB-V1 MDR tox 5.2µM, ELG1 DNA repair inconclusive, MCF10A rereplic inactive and SW480 rerep inactive.
For CCN1C=C(Cc2cccs2)C2=C(C1)C(c1cccs1)C(C#N)=C(N)O2 (centres undefined) the results were KB-3-1 tox inconclusive, KB-V1 MDR tox inactive, ELG1 DNA repair inconclusive, MCF10A rereplic 21µM and SW480 rerep inactive.
O=C(NCC1CCCO1)c1cc([N+](=O)[O-])ccc1N1CCC(Cc2ccccc2)CC1 (centres undefined) was read as KB-3-1 tox 4.6µM, KB-V1 MDR tox inconclusive, ELG1 DNA repair 23µM, MCF10A rereplic inactive and SW480 rerep inactive.
`CCOC(=O)/C=C(C)/C=C/C=C(C)/C=C/c1c(C)cc(OC)c(C)c1C` gave MCF10A rereplic 26.6µM and SW480 rerep inactive.
For c1ccc(C2=Nn3c(nnc3-c3n[nH]c4c3CCC4)SC2)cc1 the results were KB-3-1 tox inactive, KB-V1 MDR tox inconclusive, ELG1 DNA repair inconclusive, MCF10A rereplic inconclusive and SW480 rerep inactive.
`Cn1nc(CC#N)c2c(=N)n(N)cnc21` gave KB-3-1 tox inactive, KB-V1 MDR tox inactive, MCF10A rereplic inactive and SW480 rerep inactive.
C=CCn1c(=O)c(C(=O)NCc2ccccc2Cl)c(O)c2ccccc21 was read as KB-3-1 tox inconclusive, KB-V1 MDR tox inactive, ELG1 DNA repair inactive, MCF10A rereplic 23µM and SW480 rerep inactive.
For Cc1cc(C(C)(C)C)cc(C)c1C[n+]1ccc2ccccc2c1 the results were KB-3-1 tox 1.64µM, KB-V1 MDR tox inactive, ELG1 DNA repair inconclusive, MCF10A rereplic inconclusive and SW480 rerep inactive.
Cc1noc(C)c1COc1ccccc1C(=O)NNC(=O)c1ccccc1F was read as KB-3-1 tox inactive, KB-V1 MDR tox inconclusive, ELG1 DNA repair inactive, MCF10A rereplic inactive and SW480 rerep inactive.
Screening Cc1[nH]c2ccccc2c1SCc1nnc(SCc2ccc(Cl)cc2)n1C returned KB-3-1 tox inactive, KB-V1 MDR tox inactive, ELG1 DNA repair 16µM, MCF10A rereplic inconclusive and SW480 rerep inconclusive.
For O=C(NCCc1ccccc1)c1cc(-c2ccc(Cl)cc2)on1 the results were KB-3-1 tox inactive and KB-V1 MDR tox inactive.
For O=C(CCCCCCN1C(=O)c2ccccc2C1=O)Nc1nccs1 the results were KB-3-1 tox inactive, KB-V1 MDR tox inconclusive, ELG1 DNA repair 16.4µM, MCF10A rereplic inactive and SW480 rerep inactive[9.22 µM].
`CCOC(=O)c1ccc2[nH]c(C)c(C)c2c1` gave KB-3-1 tox inactive, KB-V1 MDR tox inactive, MCF10A rereplic inconclusive and SW480 rerep inactive.
For COc1cccc(CC2(CO)CCCN(Cc3ccccc3Cl)C2)c1 (centres undefined) the results were KB-3-1 tox inactive, KB-V1 MDR tox inconclusive, ELG1 DNA repair inactive, MCF10A rereplic 4.61µM and SW480 rerep inactive.
